USP30 block – blocks human USP30 ubiquitin-rhodamine cleavage | purified USP30, Ub-rhodamine cleavage fluorescence | 5.3% of 47,000 active | Q70CQ3 | inhibition, % at 25 µM
USP17 inh – blocks human USP17 ubiquitin-rhodamine cleavage. inhibition, % at 50 µM. purified USP17, Ub-rhodamine cleavage fluorescence, 3 h. 6.5% of 47,000 active
USP28 block – inhibitors of human USP28 deubiquitinase | 3% of 47,000 active | inhibition, % at 25 µM | purified USP28, Ub-rhodamine cleavage fluorescence, 30 min | Q96RU2 | AID 1645857
Target sequence (Q96RU2 whole entry, looked up): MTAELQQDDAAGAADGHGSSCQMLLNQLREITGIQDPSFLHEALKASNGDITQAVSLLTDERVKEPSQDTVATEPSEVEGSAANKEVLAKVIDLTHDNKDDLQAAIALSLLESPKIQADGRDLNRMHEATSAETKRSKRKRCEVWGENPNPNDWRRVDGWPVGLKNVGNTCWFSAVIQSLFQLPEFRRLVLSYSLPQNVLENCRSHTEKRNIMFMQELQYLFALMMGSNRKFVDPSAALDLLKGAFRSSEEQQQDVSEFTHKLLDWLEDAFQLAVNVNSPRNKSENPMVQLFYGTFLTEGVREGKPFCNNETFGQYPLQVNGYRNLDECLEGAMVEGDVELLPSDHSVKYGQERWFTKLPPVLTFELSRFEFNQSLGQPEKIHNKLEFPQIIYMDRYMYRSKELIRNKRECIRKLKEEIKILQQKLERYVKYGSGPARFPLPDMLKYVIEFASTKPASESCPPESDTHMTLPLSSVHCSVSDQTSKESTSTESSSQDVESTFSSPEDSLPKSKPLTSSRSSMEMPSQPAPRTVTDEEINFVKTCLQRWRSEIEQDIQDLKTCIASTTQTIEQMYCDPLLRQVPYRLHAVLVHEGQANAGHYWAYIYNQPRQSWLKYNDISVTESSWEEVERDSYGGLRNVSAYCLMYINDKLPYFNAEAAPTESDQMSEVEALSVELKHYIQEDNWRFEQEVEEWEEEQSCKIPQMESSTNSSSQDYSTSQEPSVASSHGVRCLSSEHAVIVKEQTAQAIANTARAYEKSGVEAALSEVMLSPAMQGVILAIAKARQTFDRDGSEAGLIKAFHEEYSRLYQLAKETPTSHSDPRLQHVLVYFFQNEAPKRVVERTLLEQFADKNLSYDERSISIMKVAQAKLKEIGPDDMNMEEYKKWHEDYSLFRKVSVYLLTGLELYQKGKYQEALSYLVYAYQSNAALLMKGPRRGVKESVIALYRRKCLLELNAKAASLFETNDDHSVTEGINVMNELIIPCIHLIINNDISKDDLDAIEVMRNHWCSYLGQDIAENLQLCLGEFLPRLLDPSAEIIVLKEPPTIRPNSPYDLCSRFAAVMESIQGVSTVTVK
OTUD3 inh – inhibitors of human OTUD3 deubiquitinase; Q5T2D3; purified OTUD3, Ub-rhodamine fluorescence, 2 h; inhibition, % at 25 µM; 0.7% of 47,000 active; AID 1645858
An asterisk follows results filed as active; i = inactive; / = no result shown. Hits are enriched below; roughly 11% of the tested compounds scored in any of these assays. No stated cut-off is given here; in the data, active means inhibition above about 30%; inactive means the rest.

SMILES | USP30 block | USP17 inh | USP28 block | OTUD3 inh
CCN(CC)S(=O)(=O)c1ccc2oc(N3CCOCC3)nc2c1 | 2.2 | 8.9 | 3.8 | 2.9
O=C(/C=C/c1ccc(F)cc1)N1CCC(Cc2ccccc2)CC1 | 51.4* | 35.9* | 32.7* | 24.3
CC(C)CCn1c(=O)c2ccccc2n2c(CCC(=O)NC3CCCCCC3)nnc12 | 49.6* | 41.5* | 16.2 | 37.9*
Cc1cc(Cl)ccc1Oc1ncc(-c2ccccc2)cc1C#N | 14.8 | 5.3 | 3.4 | 1.0
Cc1cc(-c2cnc(N3CCC(O)CC3)nc2[C@@H]2CCCO2)on1 | 1.1 | -1.8 | -6.2 | 2.7
CC1Oc2ccccc2C(=O)N(Cc2ccccc2)C1=O (centres undefined) | 31.7* | 19.9 | 32.6* | 21.5
Cc1cc2n(n1)CC(C)(C(=O)NCc1ccccc1)N(c1ccc3c(c1)OCCO3)C2=O (centres undefined) | -16.0 | -14.3 | -3.8 | 6.8
COCC(=O)N1CCC(n2c(C3CC3)nc3sc(C)c(C)c3c2=O)CC1 | -0.3 | 0.3 | -12.3 | -4.1
O=C(CSc1nnc2sc3ccccc3n12)NCc1ccc2c(c1)OCO2 | 19.8 | 31.7* | -0.8 | 6.4
CCCCc1nc2sc3c(SCC(=O)OC)ncnc3c2c2c1CCC2 | -13.3 | -5.5 | 25.7 | -9.4
COc1cc2c(cc1CN1CCC3(CCCNC3=O)CC1)CCCC2 | 5.0 | 2.9 | -5.1 | -0.8
O=C(CCC1=NS(=O)(=O)c2ccccc2N1)NCCc1ccc(Cl)cc1 | 1.3 | -3.6 | -0.6 | -9.2
CCCCN(C)C(=O)c1cc2c(=O)n3cccc(C)c3nc2n1Cc1ccccc1 | 42.0* | 62.5* | 21.3 | 21.0
COc1cc(O)c2c(c1)C(=O)c1cc3c(c(O)c1C2=O)C(OC1OC(C)C(OC)C(O)C1OC)C(OC)C(C)(O)C3=O (centres undefined) | i | -160.0 | -202.4 | -148.6
O=C1N(c2ccccc2)C2CS(=O)(=O)CC2N1c1ccc(F)cc1 (centres undefined) | 8.3 | 6.6 | 3.4 | 4.8
O=c1c2ccccc2c(-c2nc(-c3cccnc3)no2)cn1-c1ccc(Cl)cc1 | 37.5* | 4.4 | 6.3 | 8.4
O=c1c(-c2nc(C3CC3)no2)cccn1Cc1c(F)cccc1Cl | 23.5 | 4.1 | 85.4* | 2.3
c1ccc(CSc2ccc3nnc(-c4ccccn4)n3n2)cc1 | 35.7* | 20.1 | 33.5* | 10.6
O=c1c2cc([N+](=O)[O-])ccc2nc(CN2CCN(c3ccccn3)CC2)n1-c1ccccc1F | 60.9* | 22.2 | 24.7 | 30.3*
CC(C)=CCC/C(C)=C/Cc1c(O)cc2c(c1O)C(=O)OC2 | 14.3 | 63.0* | 74.4* | 79.4*
COc1cc(NC(=O)Cn2c(=O)[nH]c3ccccc3c2=O)cc(OC)c1 | 73.3* | 52.9* | 25.3 | 11.4
COc1ccc(CNc2nc(=O)n(-c3ccccc3)c(=O)n2C)cc1 | 18.1 | 11.4 | 8.0 | 3.7
CC(C)NC(=O)CN1CCC(c2ccncc2)CC1 | -6.5 | -1.6 | -16.7 | -2.7
O=C(CCn1cnc2c(cnn2-c2ccccc2)c1=O)N1CCCCC1 | -2.4 | -5.9 | -16.9 | -11.9
CCn1c(SCc2nc(-c3ccccc3)no2)nnc1-c1ccc2c(c1)OCCO2 | 15.4 | 6.4 | 7.9 | 8.5
SMILES | USP30 block | USP17 inh | USP28 block | OTUD3 inh
c1ccc2c(c1)c(NCc1ccc3c(c1)OCO3)nn1cnnc21 | -27.1 | 41.1* | 8.5 | 2.9
O=C(NCc1ccc2c(c1)OCO2)c1nc(-c2ccccc2)n(-c2ccccc2)n1 | 55.0* | 17.7 | 6.3 | 16.6
Cc1cccc(NC(=O)c2c(C)sc3c(=O)n(C(C)C)cnc23)c1C | -15.1 | 0.4 | -2.8 | 2.7
O=C(Cn1c(=O)c2c(ncn2C2CCCC2)n(Cc2ccccc2)c1=O)NCC1CCCO1 (centres undefined) | -27.7 | -4.1 | -12.3 | -3.6
Cc1cccc(NC(=O)Cn2c(=O)nc(N(C)c3ccccc3)c3ccccc32)c1 | 15.4 | 23.3 | 41.0* | 0.9
COc1ccc(CC(=O)N2CCCc3c(cnn3C)C2)cc1OC | -10.6 | -0.5 | -1.9 | 0.1
CCOC(=O)c1[nH]c2c(c1Cc1ccccc1OC)C(=O)CC(C)(C)C2 | / | 36.5* | / | 0.1
